Source: PubChem BioAssay (EPA / NIEHS)
Active and inactive are the calls of the source. The calls were made as follows: active = hit-call score of the fitted dose curve at least 0.9, where 1 is the maximum; inactive = score below 0.9.

Key:
[1] = ATG_ISRE_CIS: Attagene CIS-FACTORIAL HepG2 Assay for human Interferon Regulatory Factor 1 (IRF1) binding to an Interferon-Stimulated Response Element (ISRE) (AID 2282948); conditions: HepG2 ISRE cis-reporter (Attagene), mRNA transcription readout; actives raise or lower the signal
Outline: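 Transfected HepG2 (multiple reporter transcription units, cis elements) dosed 24 h. RNA → oligo(dT) RT → PCR → 6-FAM primer extension → HpaI → CE. DMSO = negative control/baseline.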

[2] = ATG_M_32_CIS: Attagene CIS-FACTORIAL HepG2 Assay for M32 Transcription Factor (Internal Marker) (AID 2282949); conditions: HepG2 Attagene cis-factorial M32 reporter, mRNA; actives raise or lower the signal;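 also: background control marker of the multiplexed CIS panel rather than a real target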
Outline: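 Fluorescent capillary electrophoresis peaks of HpaI-digested, FAM-labelled RT-PCR reporter products give the signal. Source: transiently transfected human liver HepG2 cells, 24 h after chemical dosing; bidirectional fitting against DMSO.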

[3] = ATG_M_06_CIS: Attagene CIS-FACTORIAL HepG2 Assay for M06 Transcription Factor (Internal Marker) (AID 2282950); conditions: HepG2 Attagene CIS-FACTORIAL M06 internal marker reporter; actives raise or lower the signal
Outline: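 Measured 24 h post-dosing in transiently transfected HepG2 cells, this internal-marker endpoint reports reporter mRNA via RT-PCR with fluorescent primer extension and capillary electrophoresis. DMSO served as negative control and baseline for bidirectional fitting.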

[4] = biological target: Hypoxia-inducible factor 1-alpha (Homo sapiens) (UniProt Q16665); test: ATG_HIF1a_CIS: Attagene CIS-FACTORIAL HepG2 Assay for human Hypoxia Inducible Factor 1 (HIF1A) (AID 2282951); conditions: HepG2 Attagene cis-factorial HIF1a reporter transcription; actives raise or lower the signal
Outline: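 Measures endogenous transcription-factor activity through cis-regulated reporter mRNA in HepG2. Cells dosed 24 h; transcripts quantified by RT-PCR with 6-FAM-labelled products separated by capillary electrophoresis; DMSO serves as negative control.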

[5] = biological target: Hepatocyte nuclear factor 6 (Homo sapiens) (UniProt Q9UBC0); test: ATG_HNF6_CIS: Attagene CIS-FACTORIAL HepG2 Assay for human Hepatocyte Nuclear Factor 6 (HNF6) (AID 2282952); conditions: HepG2 Attagene cis-factorial HNF6 reporter transcription; actives raise or lower the signal
Outline: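 HepG2 cells transiently transfected with cis-element-driven multiple reporter transcription units, dosed 24 h; reporter mRNA quantified by RT-PCR, FAM primer extension, HpaI digestion and capillary electrophoresis; bidirectional fit versus DMSO baseline.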

[6] = ATG_MRE_CIS: Attagene CIS-FACTORIAL HepG2 Assay for human Metal Responsive Element (MRE) (AID 2282954); conditions: HepG2 MRE cis-reporter transcription, Attagene multiplex; actives raise or lower the signal
Outline: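 HepG2 cells transiently transfected with cis-element-driven reporter units; mRNA measured 24 h after dosing. Reporter transcripts quantified by RT-PCR, FAM labelling, HpaI digestion and capillary electrophoresis; bidirectional fit versus DMSO.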

[7] = ATG_PBREM_CIS: Attagene CIS-FACTORIAL HepG2 Assay for human Phenobarbital-responsive Enhancer Module (PBREM) (AID 2282955); conditions: HepG2 PBREM cis-reporter, Attagene multiplexed transcription; actives raise or lower the signal
Outline: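 Fluorescence of labelled reporter cDNA fragments, resolved by capillary electrophoresis, gives mRNA induction in transfected HepG2 cells treated for 24 h; DMSO serves as negative control and baseline.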

[8] = biological target: Paired box protein Pax-6 (Homo sapiens) (UniProt P26367); test: ATG_Pax6_CIS: Attagene CIS-FACTORIAL HepG2 Assay for human Paired Box 6 (PAX6) (AID 2282956); conditions: HepG2 CIS-FACTORIAL PAX6 reporter transcription, RNA readout; actives raise or lower the signal
Outline: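 Transient MRTU transfection of HepG2 → compound exposure 24 h → TriZol RNA, oligo(dT) RT → PCR, 6-FAM primer extension, HpaI cut → capillary electrophoresis; activity fitted both directions against DMSO.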

[9] = ATG_PXRE_CIS: Attagene CIS-FACTORIAL HepG2 Assay for human Pregnane X Receptor Element (PXRE) (AID 2282957); conditions: HepG2 Attagene CIS-FACTORIAL PXRE reporter, mRNA; actives raise or lower the signal
Outline: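 HepG2 cells transiently transfected with cis-regulated multiple reporter transcription units; endogenous factor activity measured as reporter mRNA 24 h after dosing. RT-PCR, fluorescent primer extension, HpaI digestion, capillary electrophoresis; bidirectional fit versus DMSO baseline.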

Measured: AC50

Chain of Paired box protein Pax-6 (Homo sapiens) (P26367 whole entry, looked up): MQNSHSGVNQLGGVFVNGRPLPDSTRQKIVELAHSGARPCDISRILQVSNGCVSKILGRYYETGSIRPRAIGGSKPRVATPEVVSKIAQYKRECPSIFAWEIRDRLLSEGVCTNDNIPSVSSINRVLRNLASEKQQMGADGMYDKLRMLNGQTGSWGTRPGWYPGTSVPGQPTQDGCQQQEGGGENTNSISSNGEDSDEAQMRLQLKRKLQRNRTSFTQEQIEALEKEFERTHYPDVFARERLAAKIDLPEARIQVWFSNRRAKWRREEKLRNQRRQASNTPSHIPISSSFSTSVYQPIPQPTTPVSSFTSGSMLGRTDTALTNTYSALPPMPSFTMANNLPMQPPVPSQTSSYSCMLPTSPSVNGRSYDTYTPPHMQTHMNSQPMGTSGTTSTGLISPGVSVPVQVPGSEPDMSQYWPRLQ
Chain of Hepatocyte nuclear factor 6 (Homo sapiens) (Q9UBC0 whole entry, looked up): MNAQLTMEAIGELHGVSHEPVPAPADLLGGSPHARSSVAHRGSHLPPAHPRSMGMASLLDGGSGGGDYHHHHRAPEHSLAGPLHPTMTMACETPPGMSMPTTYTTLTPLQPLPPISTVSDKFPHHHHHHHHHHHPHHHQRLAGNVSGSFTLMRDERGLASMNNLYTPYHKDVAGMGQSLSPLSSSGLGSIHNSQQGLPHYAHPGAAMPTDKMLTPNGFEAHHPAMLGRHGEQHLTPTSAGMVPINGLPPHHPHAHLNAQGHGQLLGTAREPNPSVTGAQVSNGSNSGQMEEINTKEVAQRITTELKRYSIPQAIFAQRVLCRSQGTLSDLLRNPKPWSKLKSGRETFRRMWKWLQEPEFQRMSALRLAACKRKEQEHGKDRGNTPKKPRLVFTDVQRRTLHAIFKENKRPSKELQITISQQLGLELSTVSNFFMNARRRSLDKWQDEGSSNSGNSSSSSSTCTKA
Chain of Hypoxia-inducible factor 1-alpha (Homo sapiens) (Q16665 whole entry, looked up): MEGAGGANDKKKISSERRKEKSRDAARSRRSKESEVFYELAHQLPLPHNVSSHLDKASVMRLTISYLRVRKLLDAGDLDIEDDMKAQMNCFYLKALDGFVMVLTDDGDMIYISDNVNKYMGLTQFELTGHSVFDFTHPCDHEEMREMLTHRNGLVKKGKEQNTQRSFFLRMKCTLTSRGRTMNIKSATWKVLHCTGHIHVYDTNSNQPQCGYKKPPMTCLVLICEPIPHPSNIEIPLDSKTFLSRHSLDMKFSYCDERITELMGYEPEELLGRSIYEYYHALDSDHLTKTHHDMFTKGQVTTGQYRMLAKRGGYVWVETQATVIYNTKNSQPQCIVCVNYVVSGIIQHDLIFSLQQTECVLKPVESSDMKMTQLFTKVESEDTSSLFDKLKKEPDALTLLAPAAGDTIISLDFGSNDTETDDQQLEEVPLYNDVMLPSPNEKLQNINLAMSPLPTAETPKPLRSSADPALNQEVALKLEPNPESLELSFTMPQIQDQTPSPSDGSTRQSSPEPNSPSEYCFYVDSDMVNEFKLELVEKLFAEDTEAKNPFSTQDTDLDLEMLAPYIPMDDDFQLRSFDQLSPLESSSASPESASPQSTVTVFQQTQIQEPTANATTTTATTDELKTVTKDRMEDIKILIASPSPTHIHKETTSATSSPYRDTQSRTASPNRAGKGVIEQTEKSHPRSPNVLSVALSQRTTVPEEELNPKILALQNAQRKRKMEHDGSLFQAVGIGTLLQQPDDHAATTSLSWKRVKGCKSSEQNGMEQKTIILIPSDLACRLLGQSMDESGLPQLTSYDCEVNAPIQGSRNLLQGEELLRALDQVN

CCCCCCCCCCCCc1cccc(S(=O)(=O)O)c1
active: [9] 17.9 µM
inactive: [1] | [2] | [3] | [4] | [5] | [6] | [7] | [8]

Cc1cc(-c2cc(C)c(N)c(C)c2)cc(C)c1N
inactive: [1] | [2] | [3] | [4] | [5] | [6] | [7] | [8]
active: [9] 26.5 µM

CC1CC(=O)O1 (stereo not given)
active: [4] 88 µM
inactive: [1] | [2] | [3] | [5] | [6] | [8] | [9]

CCOP(=S)(OCC)Oc1ccc(Cl)cc1Cl
active: [9] 3.82 µM
inactive: [1] | [2] | [3] | [4] | [5] | [6] | [7]

Oc1cccc(-c2ccccc2)c1
inactive: [1] | [2] | [3] | [4] | [5] | [7] | [8]
active: [9] 27.2 µM

CCC[CH2][Sn]([Cl])([Cl])[CH2]CCC
active: [1] 1.99 µM | [4] 1.24 µM | [6] 1.24 µM | [8] 1.46 µM | [9] 0.865 µM
inactive: [2] | [3] | [5] | [7]

N#Cc1ccccc1N
active: [9] 39.4 µM
inactive: [1] | [2] | [3] | [4] | [5] | [7] | [8]

CCOC(=O)CC(=O)CCl
active: [1] 31.2 µM | [6] 26 µM | [8] 27.4 µM
inactive: [2] | [3] | [4] | [5] | [7]

Cc1cc(Cl)ccc1N
inactive: [1] | [2] | [3] | [4] | [5] | [7]

Nc1cccnc1
active: [9] 40.2 µM
inactive: [1] | [2] | [3] | [4] | [5] | [6] | [7] | [8]

CN(N=O)C(N)=O
inactive: [1] | [2] | [3] | [4] | [5] | [6] | [7] | [8] | [9]

O=C(Cl)OCCOCCOC(=O)Cl
inactive: [1] | [2] | [3] | [4] | [5] | [6] | [7] | [8] | [9]

O=[N+]([O-])c1cc([As](=O)(O)O)ccc1O
inactive: [1] | [2] | [3] | [4] | [5] | [6] | [9]

Cc1cc(C(F)(C(F)(F)F)C(F)(F)F)ccc1NC(=O)c1cccc(I)c1C(=O)NC(C)(C)CS(C)(=O)=O
active: [9] 0.633 µM
inactive: [1] | [2] | [3] | [4] | [5] | [6] | [7] | [8]

O=S(=O)(F)C(F)(F)C(F)(F)C(F)(F)C(F)(F)F
inactive: [1] | [2] | [3] | [4] | [5] | [6] | [7] | [8] | [9]

CN(CCCC(O)c1cccnc1)N=O (stereo not given)
inactive: [1] | [2] | [3] | [4] | [5] | [6] | [8] | [9]

Brc1ccc(Oc2c(Br)cc(Br)cc2Br)c(Br)c1
inactive: [1] | [2] | [3] | [4] | [5] | [7] | [8]

CCCCOC(C)=O
inactive: [1] | [2] | [3] | [4] | [5] | [6] | [8] | [9]

COC(=O)Nc1cccc(OC(=O)Nc2cccc(C)c2)c1
inactive: [1] | [2] | [3] | [4] | [5] | [6] | [7] | [8] | [9]

CCOC(=O)c1ccccc1S(=O)(=O)NC(=O)Nc1nc(Cl)cc(OC)n1
inactive: [1] | [2] | [3] | [4] | [5] | [6] | [7] | [8]

OCCN(CCO)CCO
inactive: [1] | [2] | [3] | [4] | [5] | [6] | [7] | [8] | [9]

Cc1ccccc1OP(=O)(Oc1ccccc1C)Oc1ccccc1C
active: [1] 7 µM | [6] 10.8 µM | [9] 0.0902 µM
inactive: [2] | [3] | [4] | [5] | [7] | [8]

O=S1(=O)OC(c2cc(Br)c(O)c(Br)c2)(c2cc(Br)c(O)c(Br)c2)c2ccccc21
inactive: [1] | [2] | [3] | [4] | [5] | [6] | [7] | [8]
active: [9] 24.5 µM

CC(O)(CS(=O)(=O)c1ccc(F)cc1)C(=O)Nc1ccc(C#N)c(C(F)(F)F)c1 (stereo not given)
inactive: [1] | [2] | [3] | [4] | [5] | [7] | [8]
active: [6] 72.3 µM | [9] 3.99 µM

NC(=O)c1ccc(N)nc1
inactive: [1] | [2] | [3] | [4] | [5] | [6] | [7] | [8] | [9]
